{
  "source": "PubChem BioAssay AID504433",
  "about": "(National Center for Advancing Translational Sciences (NCATS), 2011)",
  "note": "Several values for one entry are separate records, joined by “and”; a condition that tells them apart may be missing. Equal entries are not always repeated. Records with an inconclusive call do not appear. Values without a mark were called inactive. Activity calls are given as the source filed them. The call rests on the fitted dose curve; in most records, active means well fitted inhibition curve with a large enough effect; inconclusive means small, poorly fitted or top-dose-only effect; inactive means flat fitted curve, though single readings scatter.",
  "data": [
    {"test": "Secondary Assay for lipid storage modulators: Cytotoxcity for probe SAR round 2", "details": "Drosophila S3 cells viability, CellTiter-Glo ATP luminescence, 24 h; series mostly up to 46.1 µM; activity change, negative = cytotoxicity: at the top concentration", "excerpt": "NIH Molecular Libraries Probe Production Centers Network [MLPCN] NIH Chemical Genomics Center [NCGC] MLPCN Grant: 1 R03 MH085686-01 Assay Submitter (PI): Beller, Mathias; Max-Planck-Institut fur Biophysikalische Chemie, Germany. NCGC Assay Overview: Storing lipids as a reservoir for energy or the anabolism of elementary metabolites is a common feature of probably all cells and is conserved from bacteria to humans. The universal cellular lipid storage organelle is the so-called lipid storage droplet (LD). Although ubiquitous, LDs share a simple structure composed of a hydrophobic core that harbors the storage lipids, which is shielded by a droplet-specific phospholipid monolayer to which proteins are attached. The current model of LD biogenesis involves an incorporation of the lipid core into the membrane leaflets of the endoplasmic reticulum (ER) followed by a subsequent budding-like maturation of a LD, which ultimately pinches off. Once released, LD volume can increase by localized lipogenesis or fusion of existing droplet. Storage lipids are re-mobilized enzymatically by lipase activity. Lipase regulation in the adipocyte is heavily studied and involves multiple components including catecholamine signaling, the LD-associated proteins Perilipin and comparative gene identification (CGI-58) and at least two lipases named hormone sensitive lipase (HSL) and adipocyte triglyceride lipase (ATGL). LD regulation outside of the adipocyte is poorly understood and only few components are known. However, there is an urgent need to learn more about ectopic fat depots as mislocalized storage of lipids, for example in the liver or muscle, is an eminent health problem associated with insulin resistance or the metabolic syndrome. We developed a laser-scanning cytometer assay to enable 1,536-well screening and combined the results of the small molecules screen with an RNAi database based on lipid storage. The compound was tested here for cytotoxcity using CellTiter-Glo.\nAssay Protocol Summary: Cytotoxcity assay was performed with embryonic Drosophila S3 cells (Bloomington Drosophila Genomics Resource Center [DGRC]). We dispensed 4 uL of cells at 1.25 x 10^6 cells/mL into Greiner solid white 1,536-well plates with a bottle-valve solenoid-based dispenser (Aurora) to obtain 5,000 cells/well. A total of 23 nL of compound solution of different concentrations were transferred to the assay plates using a Kalypsys pin tool equipped with a 1,536-pin array containing 10-nL slotted pins (FP1S10, 0.457-mm diameter, 50.8 mm long; V&P Scientific). One microliter of oleic acid (400 uM) was added, and the plate was lidded with stainless steel rubber gasket lined lids containing pinholes. After 24 hrs of incubation at 24 degrees Celsius and 95% humidity, 4 uL of CellTiter-Glo (Promega) was added to the wells. Luminescence was detected on the Perkin Elmer ViewLux.", "units": {"activity change, negative = cytotoxicity": "%"}, "values": [
      {"smiles": "CCOC(=O)C1CCN(C(=O)C(C)(C)NC(=O)Nc2ccc3ccccc3c2)CC1", "activity change, negative = cytotoxicity": -17.5},
      {"smiles": "CCOC(=O)C1CCN(C(=O)C(C)(C)NC(=O)Nc2ccc(N(C)C)cc2)CC1", "activity change, negative = cytotoxicity": -8.42},
      {"smiles": "CCOC(=O)C1CCN(C(=O)C(C)(C)NC(=O)Nc2ccc(N)cc2)CC1", "activity change, negative = cytotoxicity": -12},
      {"smiles": "CCOC(=O)C1CCN(C(=O)C(C)(C)NC(=O)Nc2cccc(-c3csc(C)n3)c2)CC1", "activity change, negative = cytotoxicity": -12.3},
      {"smiles": "CCNC(=O)C1CCN(C(=O)C(C)(C)NC(=O)Nc2ccccc2Cl)CC1", "activity change, negative = cytotoxicity": -13.9},
      {"smiles": "O=C(N[C@H]1CCCc2c1cnn2-c1ccc(F)cc1F)c1ccccn1", "activity change, negative = cytotoxicity": -19.2},
      {"smiles": "CCOC(=O)C1CCN(C(=O)C(C)(C)NC(=O)Nc2cccc(OC)c2)CC1", "activity change, negative = cytotoxicity": -15.5},
      {"smiles": "CCOC(=O)C1CCN(C(=O)C(C)(C)NC(=O)Nc2ccccc2Cl)CC1", "activity change, negative = cytotoxicity": -19},
      {"smiles": "CCOC(=O)C1CCN(C(=O)C(C)(C)NC(=O)Nc2ccc(F)c(F)c2)CC1", "activity change, negative = cytotoxicity": -14.3},
      {"smiles": "CCOC(=O)C1CCN(C(=O)C(C)(C)NC(=O)Nc2ccc(Cl)cc2Cl)CC1", "activity change, negative = cytotoxicity": -16.8},
      {"smiles": "CCOC(=O)C1CCN(C(=O)C(C)(C)NC(=O)Nc2ccc(OC)c(Cl)c2)CC1", "activity change, negative = cytotoxicity": -11.8},
      {"smiles": "O=C(NC1CCCc2c1cnn2-c1ccc(F)cc1F)c1ccccc1", "note": "(configuration not stated)", "Potency": "4.99 µM (active)"},
      {"smiles": "CCOC(=O)C1CCN(C(=O)C(C)(C)NC(=O)Nc2ccc(C#N)cc2)CC1", "activity change, negative = cytotoxicity": -23.1},
      {"smiles": "CCOC(=O)C1CCN(C(=O)C(C)(C)NC(=O)Nc2ccc3c(c2)CCC3)CC1", "activity change, negative = cytotoxicity": -14.7},
      {"smiles": "CCOC(=O)C1CCN(C(=O)C(C)(C)NC(=O)Nc2cccc(C(=O)OC)c2)CC1", "activity change, negative = cytotoxicity": -4.92},
      {"smiles": "CCOC(=O)C1CCN(C(=O)C(C)(C)NC(=O)Nc2ccc(CN3CCOCC3)cc2)CC1", "activity change, negative = cytotoxicity": -4.86},
      {"smiles": "O=C(NC1CCCc2c1cnn2-c1ccc(F)cc1F)c1ccccn1", "note": "(configuration not stated)", "Potency": "7.05 µM (active) and 11.2 µM (active)"},
      {"smiles": "O=C(NC1CCCc2c1cnn2-c1ccc(F)cc1F)c1cccs1", "note": "(configuration not stated)", "Potency": "5.6 µM (active)"},
      {"smiles": "CC(C)(NC(=O)Nc1ccccc1Cl)C(=O)N1CCC(C(=O)O)CC1", "activity change, negative = cytotoxicity": -14.9},
      {"smiles": "CCN(CC)C(=O)C1CCN(C(=O)C(C)(C)NC(=O)Nc2ccccc2Cl)CC1", "activity change, negative = cytotoxicity": -15.3},
      {"smiles": "CC(C)(C)OC(=O)NCCOCCOCCOc1ccc(-n2ncc3c2CCCC3NC(=O)c2ccccn2)cc1", "note": "(configuration not stated)", "Potency": "3.15 µM (active)"},
      {"smiles": "CC(C)(C)OC(=O)NCCOCCOCCOc1cccc(-n2ncc3c2CCCC3NC(=O)c2ccccn2)c1", "note": "(configuration not stated)", "Potency": "5.6 µM (active)"}
    ]}
  ]
}
